Reference: the supplement of paper PMC12494721
Structures can show the parent of a compound that is named as a salt.

Tests used:
Conditions in all cases: incubation time: 27 h, anaerobic, 37 °C;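 for the amine columns active = adjusted P below 0.05 in both replicates with a change the same way and a mean fold change under 0.8 or over 1.25; inactive = the rest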
[1] = test system: Clostridium sporogenes DSM 1664; assay: growth (OD595) fold change vs plate DMSO controls (fold change (ratio)); higher = more growth
Summary of the method: (§1)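 Each value is the mean of 2 biological replicates, and fold changes above 1.5 were set to NA. The underlying readings were taken at 595 nm from shaken anaerobic mGAM cultures in 96-well plates after 27 h at 37 °C. They were blank-subtracted, corrected for compound background using 20 µM compound solutions in water, and converted to OD with a calibration factor of 5. Growth is the fold change relative to the median of the plate DMSO controls.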

Escherichia coli IAI1 [2] = assay: as above
Summary of the method: as §1

[3] = test system: Klebsiella aerogenes DSM 30053; assay: as above
Summary of the method: as §1

[4] = test system: Ruminococcus gnavus DSM 108212; assay: as above
Summary of the method: as §1

[5] = test system: Klebsiella aerogenes DSM 30053; assay: fold change of Histamine concentration vs plate DMSO controls (fold change (ratio)); higher = more amine produced, active = hit call of the paper (significant change in both replicates, either direction)
Summary of the method: (§2)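 Using LC–triple-quadrupole MS with dynamic MRM, amines were quantified against external calibration curves and corrected for drift within each batch. Samples were whole anaerobic mGAM cultures of four gut strains, grown 27 h at 37 °C from OD 0.1 before 1:1 dilution, extracted with cold acetonitrile/methanol containing 0.1% formic acid and centrifuged. Compounds were present at 20 µM final (sweeteners at 50 µM final). The numbers are fold changes versus plate DMSO controls, each the mean of 2 biological replicates.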

[6] = test system: Clostridium sporogenes DSM 1664; assay: fold change of Tryptamine concentration vs plate DMSO controls (fold change (ratio)); higher = more amine produced, active = hit call of the paper (significant change in both replicates, either direction)
Summary of the method: as §2

[7] = test system: Ruminococcus gnavus DSM 108212; assay: as above
Summary of the method: as §2

Escherichia coli IAI1 [8] = assay: fold change of Putrescine concentration vs plate DMSO controls (fold change (ratio)); higher = more amine produced, active = hit call of the paper (significant change in both replicates, either direction)
Summary of the method: as §2

[9] = test system: Klebsiella aerogenes DSM 30053; assay: as above
Summary of the method: as §2

Escherichia coli IAI1 [10] = assay: fold change of Cadaverine concentration vs plate DMSO controls (fold change (ratio)); higher = more amine produced, active = hit call of the paper (significant change in both replicates, either direction)
Summary of the method: as §2

[11] = test system: Klebsiella aerogenes DSM 30053; assay: as above
Summary of the method: as §2

[12] = test system: Ruminococcus gnavus DSM 108212; assay: fold change of 2-Phenylethylamine concentration vs plate DMSO controls (fold change (ratio)); higher = more amine produced, active = hit call of the paper (significant change in both replicates, either direction)
Summary of the method: as §2

| SMILES | growth [1] | growth (Escherichia coli IAI1 [2]) | growth [3] | growth [4] | fold change of Histamine concentration [5] | fold change of Tryptamine concentration [6] | fold change of Tryptamine concentration [7] | fold change of Putrescine concentration (Escherichia coli IAI1 [8]) | fold change of Putrescine concentration [9] | fold change of Cadaverine concentration (Escherichia coli IAI1 [10]) | fold change of Cadaverine concentration [11] | fold change of 2-Phenylethylamine concentration [12] |
| --- | --- | --- | --- | --- | --- | --- | --- | --- | --- | --- | --- | --- |
| C=C1C[C@H]2[C@@H]3C=C(C)C4=CC(=O)CC[C@]4(C)[C@H]3CC[C@]2(C)[C@@]1(OC(C)=O)C(C)=O [Melengestrol acetate] (20 µM) | 1.17 | 1.07 | 1.07 | 1.04 | 1.03 (inactive) | 1 (inactive) | 1.03 (inactive) | 1.02 (inactive) | 1 (inactive) | 1.02 (inactive) | 0.995 (inactive) | 1.05 (inactive) |
| OC[C@@H](O)[C@@H](O[C@H]1O[C@H](CO)[C@@H](O)[C@H](O)[C@H]1O)[C@H](O)[C@@H](O)CO [Maltitol] (50 µM) | 1 | 0.988 | 1.02 | 0.976 | 1 (inactive) | 1.01 (inactive) | 0.988 (inactive) | 1.05 (inactive) | 1.02 (inactive) | 1.04 (inactive) | 1.01 (inactive) | 0.941 (inactive) |
| O=C(NCC(O)CO)c1c(I)c(C(=O)NCC(O)CO)c(I)c(N(CCO)C(=O)CO)c1I (stereo not given) [Ioversol] (20 µM) | 1.09 | 0.998 | 1.01 | 1.11 | 0.997 (inactive) | 1.11 (inactive) | 1.11 (inactive) | 0.923 (inactive) | 0.975 (inactive) | 0.924 (inactive) | 1.02 (inactive) | 1.12 (inactive) |
| CN1CCCCC1CCN1c2ccccc2Sc2ccc([S+](C)[O-])cc21 (stereo not given) [Mesoridazine besylate] (20 µM) | 1.12 | 0.991 | 0.974 | 0.756 | 1.1 (inactive) | 0.992 (inactive) | 1.02 (inactive) | 1 (inactive) | 1.02 (inactive) | 1.01 (inactive) | 0.978 (inactive) | 0.987 (inactive) |
| Cc1c(O)cccc1C(=O)N[C@@H](CSc1ccccc1)[C@H](O)CN1C[C@H]2CCCC[C@H]2C[C@H]1C(=O)NC(C)(C)C [Nelfinavir mesylate] (20 µM) | 1.07 | 1.09 | 1.01 | 0.967 | 0.979 (inactive) | 0.96 (inactive) | 0.829 (inactive) | 1.05 (inactive) | 1.02 (inactive) | 1.01 (inactive) | 1 (inactive) | 0.894 (inactive) |
| Nc1ccc(S(=O)(=O)NC(=O)c2ccccc2)cc1 [Sulfabenzamide] (20 µM) | 1.18 | 1.07 | 1.05 | 1.1 | 0.998 (inactive) | 1.07 (inactive) | 1.04 (inactive) | 0.947 (inactive) | 0.991 (inactive) | 0.967 (inactive) | 1.01 (inactive) | 1.09 (inactive) |
| Nc1c2c(nc3ccccc13)CCCC2 [Tacrine hydrochloride] (20 µM) | 0.896 | 0.951 | 0.932 | 0.696 | 1.05 (inactive) | 1.03 (inactive) | 1.12 (inactive) | 0.945 (inactive) | 0.94 (inactive) | 1.04 (inactive) | 1.15 (inactive) | 1.32 (active) |
| Oc1c(Cl)cc(Cl)c2cccnc12 [Chloroxine] (20 µM) | 1.12 | 0.966 | 1.02 | 0.369 | 0.921 (inactive) | 1.02 (inactive) | 0.589 (active) | 0.945 (inactive) | 0.981 (inactive) | 1.31 (active) | 1.01 (inactive) | 0.681 (inactive) |
| COC(=O)Nc1nc2cc(Sc3ccccc3)ccc2[nH]1 [Fenbendazole] (20 µM) | 1 | 1.08 | 0.98 | 1.09 | 1.07 (inactive) | 0.986 (inactive) | 1 (inactive) | 1.05 (inactive) | 1.03 (inactive) | 0.967 (inactive) | 0.991 (inactive) | 1.02 (inactive) |
| CCCCC(CC)CNC(=N)NC(=N)NCCCCCCNC(=N)NC(=N)NCC(CC)CCCC (stereo not given) [Alexidine dihydrochloride] (20 µM) | 0.294 | 0.938 | 0.967 | 0.624 | 1.11 (inactive) | 0.172 (active) | 0.0418 (active) | 1.08 (inactive) | 1.02 (inactive) | 1.12 (inactive) | 0.999 (inactive) | 0.0355 (active) |
| CCc1nc(N)nc(N)c1-c1ccc(Cl)cc1 [Pyrimethamine] (20 µM) | 1.05 | 0.96 | 0.961 | 1.17 | 1.07 (inactive) | 1.01 (inactive) | 0.912 (inactive) | 0.792 (inactive) | 0.977 (inactive) | 1.32 (active) | 0.989 (inactive) | 0.819 (inactive) |
| OC[C@@H](O)[C@@H](O)CO [Erythritol] (50 µM) | 0.882 | 1.12 | 0.977 | 1.02 | 1.05 (inactive) | 1 (inactive) | 0.974 (inactive) | 1.03 (inactive) | 0.995 (inactive) | 1.05 (inactive) | 0.993 (inactive) | 0.945 (inactive) |
| CC(C)(C)NCC(O)c1cc(O)cc(O)c1 (stereo not given) [Terbutaline hemisulfate] (20 µM) | 0.98 | 1.02 | 1.05 | 1.11 | 1.02 (inactive) | 1.05 (inactive) | 1.06 (inactive) | 1.05 (inactive) | 0.985 (inactive) | 0.932 (inactive) | 0.993 (inactive) | 1.06 (inactive) |
| Cc1cc(NS(=O)(=O)c2ccc(N)cc2)nc(C)n1 [Sulfisomidine] (20 µM) | 1.12 | 1.07 | 1.04 | 1.03 | 1.02 (inactive) | 1.08 (inactive) | 1.04 (inactive) | 0.985 (inactive) | 0.987 (inactive) | 0.993 (inactive) | 0.992 (inactive) | 1.08 (inactive) |
| CCOCCn1c(N2CCCN(C)CC2)nc2ccccc21 [Emedastine difumarate] (20 µM) | 1.08 | 1.02 | 1.03 | 0.971 | 0.993 (inactive) | 0.994 (inactive) | 1.02 (inactive) | 0.991 (inactive) | 1.01 (inactive) | 1 (inactive) | 0.999 (inactive) | 1.05 (inactive) |
| N=C(N)NS(=O)(=O)c1ccc(N)cc1 [Sulfaguanidine] (20 µM) | 0.947 | 1.07 | 0.963 | 0.676 | 1.04 (inactive) | 1.27 (inactive) | 1.09 (inactive) | 1.2 (inactive) | 0.853 (inactive) | 1.04 (inactive) | 1.05 (inactive) | 1.09 (inactive) |
| C[C@]12CCC(=O)C=C1CC[C@@H]1[C@@H]2C(=O)C[C@@]2(C)[C@H]1CC[C@]2(O)C(=O)CO [Cortisone] (20 µM) | 1.15 | 0.978 | 1 | 1.23 | 0.991 (inactive) | 0.974 (inactive) | 1.01 (inactive) | 1 (inactive) | 1 (inactive) | 0.994 (inactive) | 1.01 (inactive) | 1.03 (inactive) |
| CCOC(=O)[C@H](CCc1ccccc1)N[C@@H](C)C(=O)N1[C@H](C(=O)O)C[C@@H]2CCC[C@@H]21 [Ramipril] (20 µM) | 1.06 | 0.984 | 1.13 | 1.19 | 0.948 (inactive) | 0.963 (inactive) | 0.966 (inactive) | 0.999 (inactive) | 1.05 (inactive) | 0.964 (inactive) | 1.05 (inactive) | 0.911 (inactive) |
| CCCC(=O)Nc1ncnc2c1ncn2[C@@H]1O[C@@H]2COP(=O)(O)O[C@H]2[C@H]1OC(=O)CCC [Bucladesine sodium salt] (20 µM) | 0.934 | 1.16 | 1.04 | 0.964 | 0.931 (inactive) | 0.976 (inactive) | 0.984 (inactive) | 1.06 (inactive) | 0.983 (inactive) | 1 (inactive) | 1.01 (inactive) | 0.975 (inactive) |
| CCCCc1nc(Cl)c(CO)n1Cc1ccc(-c2ccccc2-c2nnn[nH]2)cc1 [Losartan] (20 µM) | 1.01 | 0.991 | 1.01 | 0.99 | 1.07 (inactive) | 0.975 (inactive) | 1.05 (inactive) | 1.01 (inactive) | 1.04 (inactive) | 0.99 (inactive) | 1 (inactive) | 1.06 (inactive) |
| O=C1c2c(O)cccc2Cc2cccc(O)c21 [Anthralin] (20 µM) | 1.07 | 0.981 | 1.03 | 0.95 | 1.05 (inactive) | 1.1 (inactive) | 0.996 (inactive) | 1.02 (inactive) | 1.01 (inactive) | 0.992 (inactive) | 0.999 (inactive) | 0.91 (inactive) |
| OC[C@H]1O[C@@H](O[C@@H]2[C@@H](CO)OC(O)(CO)[C@H]2O)[C@H](O)[C@@H](O)[C@H]1O (mixture of isomers) [Lactulose] (50 µM) | 1.06 | 0.906 | 1.01 | 0.977 | 1.01 (inactive) | 0.98 (inactive) | 1 (inactive) | 0.955 (inactive) | 1.02 (inactive) | 1.05 (inactive) | 0.994 (inactive) | 0.98 (inactive) |
| Cc1cccc(C)c1OCC(C)N (stereo not given) [Mexiletine hydrochloride] (20 µM) | 0.941 | 1.02 | 1.15 | 0.936 | 0.934 (inactive) | 0.991 (inactive) | 1.02 (inactive) | 0.985 (inactive) | 0.998 (inactive) | 1.03 (inactive) | 1.02 (inactive) | 1.07 (inactive) |
| O=C(CCCN1CCN(c2ccccn2)CC1)c1ccc(F)cc1 [Azaperone] (20 µM) | 1.12 | 1.24 | 0.974 | 1.12 | 1.01 (inactive) | 1.14 (inactive) | 0.963 (inactive) | 1.31 (inactive) | 0.987 (inactive) | 0.84 (inactive) | 1.01 (inactive) | 0.998 (inactive) |
| CCCCNc1c(C(=O)OCC)c(C)nc2c1cnn2CC [Tracazolate hydrochloride] (20 µM) | 1.14 | 0.998 | 1.01 | 0.943 | 0.977 (inactive) | 0.933 (inactive) | 1.08 (inactive) | 1.01 (inactive) | 0.993 (inactive) | 1.03 (inactive) | 1 (inactive) | 1.11 (inactive) |
